# 12-LOX inh: blocks human arachidonate 12S-lipoxygenase; P18054; purified 12hLO, xylenol orange hydroperoxide absorbance; Potency, µM (highest dose often 108 µM), without a hit: at the top dose activity change, negative = inhibition, most hits filed as inhibitors; 1.1% of 580,000 active; AID 1671190; further: on the % scale 0 is the no-effect control and ±100 the full control effect
#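 Hydroperoxide product was detected by ferrous iron/xylenol orange as the 573 to 405 nm absorbance ratio. Arachidonic acid at 40 uM (final) was turned over for 30 min at room temperature by 150 nM human 12hLO, pH 7.0 Hepes buffer, after 15 min compound preincubation.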
# GRP78 ERSR act: ER stress response induction in glioma; U87-MG GRP78 promoter luciferase reporter, 16 h; Potency, µM, inactives show top-dose activation, hits mostly activators; 0.02% of 420,000 active; AID 602332; further: series mostly up to about 76 µM; % of control where 0% means no effect; nearly all actives have a fitted effect of over 35% in size
#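 Stably transfected U87-MG glioma cells carrying a GRP78-based luciferase sensor; 16 h compound incubation. Luminescence end-point read 10 min after Bright-Glo addition at room temperature.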
# GLS inh: blocks human kidney-isoform glutaminase activity | O94925 | GLS enzymatic activity, qHTS titration | Potency, µM (top dose mostly 45.5 µM), for the others: top-dose activity change, negative = inhibition, most hits filed as inhibitors | 0.21% of 410,000 active | AID 624170; further: on the % scale 0 is the no-effect control and ±100 the full control effect
#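 Two-point fluorescence kinetic (t0, 30 min RT) for hKGA; glutamate detected via glutamate oxidase–HRP–Amplex Red. Substrate: 1 mM L-glutamine solution; buffer 45 mM KH2PO4, pH 8.2.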
# GLP-1R agonist: GLP-1 receptor (human) agonism; P43220; HEK293 GLP-1R CRE-luciferase, luminescence, 4-6 h; cells express a hypersensitive GLP-1R form; Potency, µM (highest dose often 45.6 µM), for the others: at the highest dose activation, actives largely listed as activators; 0.007% of 380,000 active; AID 624172; further: % of control where 0% means no effect
# GLP1R inv ag: acts as inverse agonist at human GLP-1 receptor. Potency, µM (top dose mostly 38.3 µM), without a hit: at the top dose activity change, negative = inhibition, actives largely listed as inhibitors. HEK293 GLP-1R CRE-luciferase, luminescence, 24 h; GLP-1R form is constitutively active. 1.6% of 410,000 active. P43220; further: on the % scale 0 is the no-effect control and ±100 the full control effect; nearly all actives have a fitted effect of over 55% in size
#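 Stable HEK293 clone (constitutively active GLP-1R + cAMP-response luciferase); 200 cells/uL plated, 12 h pre-culture, compound 24 hr, 37 deg C/5% CO2; detection reagent 12 min RT; luminescence.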
# PTHR1 agonist: agonists of human PTHR1 parathyroid hormone receptor; Potency, µM (highest dose often 115 µM), for the others: top-dose activation, usual class: activators; Q03431; 0.075% of 410,000 active; HEK293 GP2 PTHR1 cells, GloSensor cAMP luminescence, 1 h; further: nearly all actives have a fitted effect of over 55% in size
# Target sequence (Q03431 whole entry, looked up): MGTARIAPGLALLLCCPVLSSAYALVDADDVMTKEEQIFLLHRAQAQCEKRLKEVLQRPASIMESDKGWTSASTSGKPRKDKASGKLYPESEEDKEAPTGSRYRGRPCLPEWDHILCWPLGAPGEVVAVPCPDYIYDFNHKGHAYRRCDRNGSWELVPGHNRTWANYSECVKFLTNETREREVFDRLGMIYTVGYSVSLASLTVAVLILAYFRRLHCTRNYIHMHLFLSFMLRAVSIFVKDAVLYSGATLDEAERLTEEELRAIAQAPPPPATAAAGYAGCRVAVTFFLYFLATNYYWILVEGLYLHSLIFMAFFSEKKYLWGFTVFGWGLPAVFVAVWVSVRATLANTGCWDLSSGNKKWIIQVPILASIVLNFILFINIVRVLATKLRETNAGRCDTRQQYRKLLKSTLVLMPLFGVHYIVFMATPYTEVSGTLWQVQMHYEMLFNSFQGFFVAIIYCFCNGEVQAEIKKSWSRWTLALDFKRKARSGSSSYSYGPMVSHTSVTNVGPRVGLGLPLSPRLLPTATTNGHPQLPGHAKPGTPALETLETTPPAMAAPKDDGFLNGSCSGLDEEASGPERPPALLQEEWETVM
#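 HEK-293-derived GP2 cells expressing PTHR1 and a GloSensor cAMP reporter, 3,000/well, plated overnight, given luciferin plus IBMX (each 0.5 mM as added) for 1 h at 37 °C, then compound for 1 h at 37 °C. Luminescence was read after 15 min at room temperature.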
# Numbers without * were called inactive; i = inactive; ? = inconclusive; . = not tested or not shown; [ ] = remark or other dose. Hits are enriched below; roughly 2.3% of the tested compounds scored in any of these assays. The call rests on the fitted dose curve; in most records, active means well fitted curve in the direction sought with a large enough effect; inconclusive means small, poorly fitted or top-dose-only effect, or another doubt; inactive means no such curve, though single readings can be large; an effect the other way counts as inactive or inconclusive. Potency means the concentration at half of the fitted maximal effect.
SMILES,12-LOX inh,GRP78 ERSR act,GLS inh,GLP-1R agonist,GLP1R inv ag,PTHR1 agonist
CN1CCN(c2nc(C#N)cc(-c3ccccc3)n2)CC1,i,-1%,1%,0%,13µM*,-23%
O=C(/C=C/c1ccc(-c2ccc(F)cc2)s1)N1CCS(=O)CC1,10%,.,.,.,.,.
CN(Cc1ccccc1)C(=S)NC(=O)C1CCCCC1,-9%,-1%,17%,0%,?,i
CCOC(=O)c1c(Nc2ccc(C)cc2)nnc(-c2ccccc2)c1-c1ccccc1,-19%,-4%,5%,-3%,11µM*,-21%
Cc1nc(N2N=C(c3ccc(Cl)cc3)CC2c2ccco2)sc1C(=O)N(C)C (configuration not stated),?,1%,6%,26%,?,i
Cc1ccc(S(=O)(=O)N2CCN(Cc3ccccc3C(F)(F)F)CC2)cc1,1.1µM*,1%,15%,3%,?,i
CCn1c(CNc2ccc(Cl)cc2)nnc1SCC(=O)NCc1ccccc1,-13%,-1%,36%,3%,?,-1%
Clc1ccc(CNC[C@H]2Cn3c(-c4ccccc4)cnc3CO2)cc1,25µM*,.,.,.,.,.
COc1ccc(F)cc1-c1ccc(COc2ccc3c(cnn3CCC(=O)O)c2)cc1,35µM*,.,.,.,.,.
O=S(=O)(CCSc1ccc(Br)cc1)c1ccc(Cl)cc1,22%,.,.,.,.,.
Cc1cc(CN2CCN(c3ccc(F)cc3)CC2)cs1,?,-3%,11%,.,-15%,i
COc1ccc(Nc2nc(-c3ccc(F)cc3F)cs2)cc1,16µM*,.,.,.,.,.
Cc1n[nH]c(C)c1S(=O)(=O)N(CC(=O)Nc1ccc(C(F)(F)F)cc1)c1ccc(C(C)C)cc1,?,-6%,-12%,.,10µM*,-42%
CC(C)c1ccc(C2Sc3ccccc3NC3=C2C(=O)c2ccccc23)cc1 (configuration not stated),?,.,-3%,.,8.9µM*,-18%
Cc1ccc(-c2csc(Nc3ccccn3)n2)cc1C,32µM*,.,.,.,.,.
O=C(COc1ccc2ccccc2c1)NNC(=O)Cc1ccccc1,-2%,-2%,4%,-11%,-23%,i
COc1ccc2c(c1OC)C(=O)OC2CC(=O)c1ccccc1 (configuration not stated),5%,.,.,.,.,.
CN(Nc1cccc(Cl)c1)c1cccc(Cl)c1,32µM*,-4%,1%,6%,?,-42%
O=C1CC2CCN(C(=O)c3ccccc3)CC2CCN1 (configuration not stated),50µM*,.,.,.,.,.
Cl/C(=C/c1ccc(Cl)cc1)c1ncc(-c2ccc(Cl)cc2)o1,35µM*,.,.,.,.,.
CS(=O)(=O)c1ccc(OCC2(CNS(=O)(=O)c3ccc(Cl)cc3)C[C@@H](O)[C@@H](O)C2)cc1 (some centres not stated),79µM*,.,.,.,.,.
O=C(NCc1cccc(Cl)c1)c1cc(COc2ccc3ncccc3c2)on1,3%,-6%,4%,12%,10µM*,-39%
CC(=O)c1ccccc1Oc1cc(NN2CCCCC2)c([N+](=O)[O-])cc1[N+](=O)[O-],-29%,0%,-3%,-5%,?,-1%
Cc1ccc(NC(=O)C(C)Oc2ccccc2)cc1S(=O)(=O)N1CCCCCC1 (configuration not stated),435%,-2%,1%,3%,13µM*,-29%
S=C(NCCc1ccccc1)Nc1ccc(Sc2ccc(Br)cc2)cc1,35µM*,.,.,.,.,.
SMILES,12-LOX inh,GRP78 ERSR act,GLS inh,GLP-1R agonist,GLP1R inv ag,PTHR1 agonist
CC1(C(=O)Nc2cccc(C(F)(F)F)c2)Cc2c(-c3cccc(C(F)(F)F)c3)ccnc2O1 (configuration not stated),-15%,0%,-9%,-2%,?,1%
O=C(O)c1ccc(NC2(C(=O)O)CCCC2)cc1,14µM*,-5%,33%,13%,2%,5%
CNC(=S)N1N=C(c2ccc(OC)cc2)CC1c1ccccc1Cl (configuration not stated),11%,-4%,-5%,12%,10µM*,-8%
S=C(NCCc1ccccc1)Nc1ccc(Nc2ccccc2)cc1,?,-3%,?,5%,?,-23%
C/C(=N\Nc1cc(N2CCCCC2)nc(C)n1)c1ccc(Br)cc1,?,-2%,-1%,11%,10µM*,-12%
O=C(c1ccc(Cl)cc1)c1coc2ccc(O)cc12,248%,-3%,18%,-1%,?,-16%[57.5 µM]
Cc1cc(C)n(-c2nc3c(c(=O)n(C)c(=O)n3C)n2Cc2c(F)cccc2Cl)n1,43%,.,.,.,.,.
O=C(NCc1ccc(Cl)cc1Cl)C1CCN(S(=O)(=O)c2ccc3c(c2)OCCCO3)CC1,-15%,-4%,-2%,3%,7.9µM*,-2%
Clc1cc(CNCCc2cccs2)cc2c1OCCCO2,-20%,.,.,.,.,.
CC(C)(C)c1cc(C=O)cc(C(C)(C)C)c1O,2%,.,.,.,.,.
O=C(NNC1=C(C(=O)C(F)(F)F)CCC1)c1ccccc1O,52%,11%,20%,-1%,2.8µM*,-19%[57.5 µM]
COc1ccc(F)cc1C(=O)C(=O)O,8.9µM*,.,.,.,.,.
CCCCCC(O)CCCC(=O)O (configuration not stated),3%,-3%,5%,0%,-4%,-21%
Cc1ccc([C@H]2C[C@@H](n3cc(-c4ccc(F)cc4)nn3)[C@H](O)CN2CC2CCCCC2)cc1,-14%,-3%,-17%,-1%,-2%,-13%
S=c1[nH]nc(COc2ccccc2)n1/N=C/c1cccc(Br)c1,32µM*,-5%,28%,16%,-10%,-10%
Cc1cccc(C2CCCN2S(=O)(=O)c2ccc(C(C)(C)C)cc2)c1 (configuration not stated),-3%,.,.,.,.,.
O=C(NCCc1ccccc1Cl)c1ccc2c(c1)nc1n2CCCCC1,-4%,-11%,10%,.,13µM*,-42%
Fc1ccc(-c2cnc3n2C[C@H](CNCc2ccc4c(c2)OCO4)OC3)cc1,22µM*,.,.,.,.,.
CCCNC(=O)NC(=O)CSc1nc2ccccc2c(=O)n1CC1CCCO1 (configuration not stated),3%,.,.,.,.,.
COc1ccc(C(=O)Nc2c(N3CCCC3)c3ccccc3oc2=O)cc1,10%,.,.,.,.,.
O=c1[nH]nc(SCc2ncc(-c3ccccc3)o2)n1C1CC1,-25%,.,.,.,.,.
O=C(C1CCCN(Cc2cccc3ccccc23)C1)N1CCCCC1 (configuration not stated),0.45µM*,.,.,.,.,.
